Test results from PubChem BioAssay (NCI).
Compounds without any hit were thinned out: in the full panel of roughly 83,000, 20% have a hit.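 Each cell line was grown in a 96-well plate and treated with one concentration of compound for 48 hours. Values below 10 were considered active.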 Calls of active or inactive are those of the source.

How the values were obtained:
Assay in all cases: NCI-60 one-dose screen, 48 h (100 = growth as untreated, 0 = no growth, -100 = all killed)
Conditions in all cases: 10 µM unless noted
SK-MEL-2 melanoma = tested on: SK-MEL-2 melanoma
EKVX NSCLC = tested on: EKVX NSCLC
SN12C renal = tested on: SN12C renal
UO-31 renal = tested on: UO-31 renal
TK-10 renal = tested on: TK-10 renal
ACHN renal = tested on: ACHN renal
CAKI-1 renal = tested on: CAKI-1 renal
A498 renal = tested on: A498 renal
CCRF-CEM leukemia = tested on: CCRF-CEM leukemia
MOLT-4 leukemia = tested on: MOLT-4 leukemia
SR leukemia = tested on: SR leukemia
RPMI-8226 leukemia = tested on: RPMI-8226 leukemia
OVCAR-8 ovarian = tested on: OVCAR-8 ovarian
OVCAR-5 ovarian = tested on: OVCAR-5 ovarian
OVCAR-4 ovarian = tested on: OVCAR-4 ovarian
SK-OV-3 ovarian = tested on: SK-OV-3 ovarian
IGROV1 ovarian = tested on: IGROV1 ovarian
OVCAR-3 ovarian = tested on: OVCAR-3 ovarian
HS 578T breast = tested on: HS 578T breast
NCI/ADR-RES ovarian = tested on: NCI/ADR-RES ovarian

Measured: growth

CC(C)NC(=O)c1cc(-c2ccc(NC(=O)Nc3ccc(F)c(C(F)(F)F)c3)cc2)nc2cccnc12
inactive: SK-MEL-2 melanoma 107% | EKVX NSCLC 95.3% | SN12C renal 98.4% | UO-31 renal 92.3% | TK-10 renal 96.6% | ACHN renal 90.5% | CAKI-1 renal 97.7% | A498 renal 89.7% | CCRF-CEM leukemia 90.2% | MOLT-4 leukemia 117% | SR leukemia 81.6% | RPMI-8226 leukemia 89.8% | OVCAR-8 ovarian 79.5% | OVCAR-5 ovarian 113% | OVCAR-4 ovarian 92.3% | SK-OV-3 ovarian 105% | IGROV1 ovarian 110% | OVCAR-3 ovarian 109% | HS 578T breast 87.6% | NCI/ADR-RES ovarian 98.2%

C#CCN(C)CCCOc1ccc(NCc2ccc(C(=O)NO)cc2)cc1Cl
inactive: SK-MEL-2 melanoma 15% | EKVX NSCLC 35.5% | SN12C renal 37.8% | CCRF-CEM leukemia 13.7% | MOLT-4 leukemia 17.3% | SR leukemia 15.7% | OVCAR-8 ovarian 14.7% | OVCAR-5 ovarian 23.4% | OVCAR-4 ovarian 31.3% | IGROV1 ovarian 15.6% | OVCAR-3 ovarian 24.3% | HS 578T breast 25%
active: UO-31 renal -13.7% | TK-10 renal -3.24% | ACHN renal 9.03% | CAKI-1 renal 8.63% | A498 renal -14.9% | RPMI-8226 leukemia 9.94% | SK-OV-3 ovarian -4.09% | NCI/ADR-RES ovarian 7.57%

CNCCN(C)c1ccc(Nc2cc(NC3CC3)n3ncc(C#N)c3n2)cc1NC(C)=O
inactive: SN12C renal 22.4% | ACHN renal 15.1% | CCRF-CEM leukemia 13.2% | RPMI-8226 leukemia 12.2% | OVCAR-8 ovarian 21.7% | NCI/ADR-RES ovarian 45.5%
active: SK-MEL-2 melanoma -20.4% | EKVX NSCLC 7.67% | UO-31 renal 6.68% | TK-10 renal -29.9% | CAKI-1 renal -36.6% | A498 renal -36.5% | MOLT-4 leukemia 8.27% | SR leukemia 6.13% | OVCAR-5 ovarian 7.68% | OVCAR-4 ovarian 2.94% | SK-OV-3 ovarian -13.6% | IGROV1 ovarian -18.3% | OVCAR-3 ovarian -16.9% | HS 578T breast -19%

CC1=C(C)C(=O)C(Nc2ccc(C)cc2)=C(Br)C1=O
active: MOLT-4 leukemia -30.6%
inactive: SK-MEL-2 melanoma 111% | EKVX NSCLC 79.3% | SN12C renal 98.9% | UO-31 renal 87.5% | TK-10 renal 145% | ACHN renal 102% | CAKI-1 renal 106% | A498 renal 97.2% | CCRF-CEM leukemia 17.9% | SR leukemia 43.6% | RPMI-8226 leukemia 55.2% | OVCAR-8 ovarian 92.7% | OVCAR-5 ovarian 108% | OVCAR-4 ovarian 75.6% | SK-OV-3 ovarian 85.5% | IGROV1 ovarian 94.5% | OVCAR-3 ovarian 105% | HS 578T breast 96.7% | NCI/ADR-RES ovarian 95.7%

CCCCCCOC(=O)c1cc(-c2ccc(F)cc2)nc2ccccc12
inactive: SK-MEL-2 melanoma 101% | EKVX NSCLC 96.8% | SN12C renal 95% | UO-31 renal 86.6% | TK-10 renal 118% | ACHN renal 100% | CAKI-1 renal 90.3% | A498 renal 76.4% | CCRF-CEM leukemia 95.8% | MOLT-4 leukemia 97.2% | SR leukemia 107% | RPMI-8226 leukemia 110% | OVCAR-8 ovarian 98.1% | OVCAR-5 ovarian 102% | OVCAR-4 ovarian 101% | SK-OV-3 ovarian 87.4% | IGROV1 ovarian 88.3% | OVCAR-3 ovarian 104% | HS 578T breast 94.1% | NCI/ADR-RES ovarian 96.1%

CCN(CC)CCOc1ccc(C(=C(C)Cc2ccc(OC)cc2)c2ccc(OCCN(CC)CC)cc2)cc1
inactive: SK-MEL-2 melanoma 116% | EKVX NSCLC 84% | SN12C renal 86.1% | UO-31 renal 68.3% | TK-10 renal 111% | ACHN renal 46.7% | CAKI-1 renal 69.8% | A498 renal 85.7% | OVCAR-8 ovarian 74.5% | OVCAR-5 ovarian 77.4% | OVCAR-4 ovarian 89.1% | SK-OV-3 ovarian 93.5% | IGROV1 ovarian 68.9% | OVCAR-3 ovarian 31.2% | HS 578T breast 72.9% | NCI/ADR-RES ovarian 85.4%
active: CCRF-CEM leukemia 3.83% | MOLT-4 leukemia 3.61% | SR leukemia -26.6% | RPMI-8226 leukemia -25%

C#CCOc1cccc(-c2nc(N)nc(Nc3ccccc3SSc3ccccc3Nc3nc(N)nc(-c4cccc(OCC#C)c4)n3)n2)c1
active: SN12C renal 1.17% | UO-31 renal -78.6% | ACHN renal -76.4% | SR leukemia -16.2% | IGROV1 ovarian -5.3% | NCI/ADR-RES ovarian 5.66%
inactive: SK-MEL-2 melanoma 96.3% | EKVX NSCLC 37.3% | TK-10 renal 134% | CAKI-1 renal 29.1% | A498 renal 73% | CCRF-CEM leukemia 30.6% | MOLT-4 leukemia 44% | RPMI-8226 leukemia 22% | OVCAR-8 ovarian 16.7% | OVCAR-5 ovarian 45% | OVCAR-4 ovarian 80.9% | SK-OV-3 ovarian 91.5% | OVCAR-3 ovarian 79.7% | HS 578T breast 51.9%

COC(=O)c1cccc(NC2=C(Cl)C(=O)C(C)=C(C)C2=O)c1
active: CCRF-CEM leukemia 6.54% | OVCAR-4 ovarian -36.7%
inactive: SK-MEL-2 melanoma 98% | EKVX NSCLC 92.2% | SN12C renal 92.6% | UO-31 renal 89.4% | TK-10 renal 150% | ACHN renal 104% | CAKI-1 renal 94.2% | A498 renal 87.7% | MOLT-4 leukemia 11.3% | SR leukemia 30% | RPMI-8226 leukemia 58.3% | OVCAR-8 ovarian 99.4% | OVCAR-5 ovarian 101% | SK-OV-3 ovarian 106% | IGROV1 ovarian 56.2% | OVCAR-3 ovarian 94.2% | HS 578T breast 88.1% | NCI/ADR-RES ovarian 98.2%

CC(C)(C)Nc1nc2c(OCCc3ccccc3)cccn2c1-c1cccc(Oc2ccccc2)c1
inactive: EKVX NSCLC 13.5% | SN12C renal 12.3% | TK-10 renal 21.8% | A498 renal 16.2% | CCRF-CEM leukemia 15% | OVCAR-8 ovarian 10.2% | OVCAR-5 ovarian 17.7% | OVCAR-4 ovarian 31.2% | IGROV1 ovarian 34% | OVCAR-3 ovarian 24% | HS 578T breast 13.9%
active: SK-MEL-2 melanoma -26.2% | UO-31 renal 5.5% | ACHN renal 7.39% | CAKI-1 renal 8.12% | MOLT-4 leukemia 5.42% | SR leukemia 3.9% | RPMI-8226 leukemia 4.94% | SK-OV-3 ovarian -1.76% | NCI/ADR-RES ovarian 7.94%

C=C(C)[C@@H]1CC[C@]2(COCCCNCCCN)CC[C@]3(C)[C@H](CC[C@@H]4[C@@]5(C)CC[C@H](O)C(C)(C)[C@@H]5CC[C@]43C)[C@@H]12
active: EKVX NSCLC -84.2% | SN12C renal -78.8% | UO-31 renal -93% | TK-10 renal -85.5% | ACHN renal -98.6% | CAKI-1 renal -85.6% | A498 renal -16.1% | CCRF-CEM leukemia -40.2% | MOLT-4 leukemia -34.5% | SR leukemia -33.1% | RPMI-8226 leukemia -35.3% | OVCAR-8 ovarian -40.4% | OVCAR-5 ovarian -95.3% | OVCAR-4 ovarian -68.5% | IGROV1 ovarian -82.9% | OVCAR-3 ovarian -77.5% | HS 578T breast -49.1% | NCI/ADR-RES ovarian -65.5%
inactive: SK-MEL-2 melanoma 99.1% | SK-OV-3 ovarian 105%

COC(=O)c1cccc(NC2=CC(=O)C(C)=C(C)C2=O)c1
active: OVCAR-3 ovarian 8.14%
inactive: SK-MEL-2 melanoma 101% | EKVX NSCLC 100% | SN12C renal 93.3% | UO-31 renal 94.5% | TK-10 renal 133% | ACHN renal 100% | CAKI-1 renal 86.5% | A498 renal 78.7% | CCRF-CEM leukemia 52.8% | MOLT-4 leukemia 40% | SR leukemia 45.5% | RPMI-8226 leukemia 80.8% | OVCAR-8 ovarian 87.9% | OVCAR-5 ovarian 109% | OVCAR-4 ovarian 24.3% | SK-OV-3 ovarian 105% | IGROV1 ovarian 89.5% | HS 578T breast 116% | NCI/ADR-RES ovarian 87.2%

C[C@@H]1OCC2(CCN(c3cnc(C(=O)Nc4cc(F)cc5cccnc45)cn3)CC2)[C@@H]1N
active: SR leukemia 2.82%
inactive: SK-MEL-2 melanoma 97.9% | EKVX NSCLC 78.2% | SN12C renal 59.6% | UO-31 renal 41.1% | TK-10 renal 90.8% | ACHN renal 31.8% | CAKI-1 renal 45.8% | A498 renal 71.9% | CCRF-CEM leukemia 15.7% | MOLT-4 leukemia 20.8% | RPMI-8226 leukemia 55.5% | OVCAR-8 ovarian 86.8% | OVCAR-5 ovarian 80% | OVCAR-4 ovarian 14.8% | SK-OV-3 ovarian 102% | IGROV1 ovarian 28% | OVCAR-3 ovarian 18.7% | HS 578T breast 66.6% | NCI/ADR-RES ovarian 76.4%

CCC(=C(c1ccc(OCCN2CCCCCC2)cc1)c1ccc(OCCN2CCCCCC2)cc1)c1ccc(Cl)cc1
inactive: EKVX NSCLC 54.5% | SN12C renal 48.3% | UO-31 renal 13.6% | TK-10 renal 114% | ACHN renal 26.2% | CAKI-1 renal 44.3% | A498 renal 84.4% | OVCAR-5 ovarian 58.3% | OVCAR-4 ovarian 47.2% | SK-OV-3 ovarian 96.7% | OVCAR-3 ovarian 30.8% | NCI/ADR-RES ovarian 29.4%
active: SK-MEL-2 melanoma -29.9% | CCRF-CEM leukemia 3.5% | MOLT-4 leukemia 4.03% | SR leukemia -5.89% | RPMI-8226 leukemia -29.7% | OVCAR-8 ovarian 2.46% | IGROV1 ovarian 2.76% | HS 578T breast -51%

CC(=O)Nc1cc(N2CCOCC2)c2nc(NC(=O)c3[nH]c(C)c(Cl)c3Cl)sc2c1
active: OVCAR-4 ovarian -10.8%
inactive: SK-MEL-2 melanoma 83% | EKVX NSCLC 85.1% | SN12C renal 49.8% | UO-31 renal 57.9% | TK-10 renal 112% | ACHN renal 49.3% | CAKI-1 renal 93.1% | A498 renal 95.6% | CCRF-CEM leukemia 74.2% | MOLT-4 leukemia 65% | SR leukemia 28.6% | RPMI-8226 leukemia 55% | OVCAR-8 ovarian 67.1% | OVCAR-5 ovarian 94.7% | SK-OV-3 ovarian 95.5% | IGROV1 ovarian 82.5% | OVCAR-3 ovarian 72.3% | HS 578T breast 31.3% | NCI/ADR-RES ovarian 48.9%

COc1ccccc1/C=C1\Oc2ccc(O)c(O)c2C1=O
inactive: SK-MEL-2 melanoma 102% | EKVX NSCLC 78.5% | SN12C renal 94.5% | UO-31 renal 82.1% | TK-10 renal 100% | ACHN renal 101% | CAKI-1 renal 78.4% | A498 renal 85.1% | CCRF-CEM leukemia 75.5% | MOLT-4 leukemia 85% | SR leukemia 99.6% | RPMI-8226 leukemia 93.5% | OVCAR-8 ovarian 94.1% | OVCAR-5 ovarian 105% | OVCAR-4 ovarian 84% | SK-OV-3 ovarian 105% | IGROV1 ovarian 98.7% | OVCAR-3 ovarian 102% | HS 578T breast 87.9% | NCI/ADR-RES ovarian 98.5%
